Screening results (PubChem)
Only some compounds are listed: those with a hit (about 5.7% of all), similar ones and a draw of the others.
TGFb SMAD3 inh – qHTS for Inhibitors of TGF-b. actives 1.2% (n = 410,000). AID 588855, 2011. Potency, µM (top dose mostly 46.1 µM), for the others: at the highest dose activity, negative = inhibition, hits mostly inhibitors. HepG2 CAGA-GFP TGF-b/SMAD3 reporter, GFP fluorescence, 18 h; TGF-beta stimulated, 500 pg/mL final; note: potency is the fitted concentration of half-maximal effect; % is set by controls: 0 for no effect and ±100 for the full control effect; nearly all actives have a fitted effect of over 65% in size
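HEPG2 CAGA-GFP, 1000 cells/well; 2 h settle, 37 C; cpd via pin tool; TGF-b 500 pg/mL final; 18 h, 37 C; GFP imaging ex488/em500-530; %Activity normalised to -TGF-b and +DMSO controls; CRC fit, curve class.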
ATXN2 expr inh – Primary qHTS for Inhibitors of ATXN expression. actives 0.72% (n = 360,000). HEK-293 ATXN2-luciferase reporter, luminescence, 24 h. AID 1745845, 2022. Potency, µM (doses to about 57 µM), without a hit: at the top dose activity change, negative = inhibition, usual class: inhibitors; note: potency is the fitted concentration of half-maximal effect; % is set by controls: 0 for no effect and ±100 for the full control effect; nearly all actives have a fitted effect of over 55% in size
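qHTS (up to 57 uM final) was run with 24 h compound exposure of reporter cells at 37 °C. Each well was multiplexed: SteadyGlo luminescence measured ATXN2-luciferase expression after a fluorogenic Gly-Phe-AFC viability readout (25 uM final).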
S2 tox – Viability Counterscreen for Primary qHTS for Inhibitors of ATXN expression; S2 cells (HEK-293 line with an ATXN2-luciferase reporter) viability, CellTiter-Fluor protease fluorescence, 24 h; Potency, µM (top dose mostly 56.7 µM), most hits filed as cytotoxic; actives 0.49% (n = 400,000); note: potency is the fitted concentration of half-maximal effect; nearly all actives have a fitted effect of over 40% in size
IL1B secr inh – qHTS for Inhibitors of Inflammasome Signaling: IL-1-beta AlphaLISA Primary Screen; activity change, % at 57.5 µM; actives 4.7% (n = 360,000); THP-1 LPS/ATP IL-1B secretion, AlphaLISA, 16 h; hits give low values; AID 743279, 2014; in the data active = activity change below about -50%; inconclusive = mostly about -30% to -49%; note: % is set by controls: 0 for no effect and ±100 for the full control effect
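THP-1 cells pretreated 1 hr with compounds (up to 57.5 uM final), then stimulated with LPS (250 ng/mL final) plus ATP (1.25 mM final); secreted IL-1B measured by AlphaLISA after 16 hr, decreased signal indicating inhibition.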
HepG2 tox – qHTS for Inhibitors of TGF-b: Cytotox Counterscreen. HepG2 CAGA-GFP viability, ATP luminescence, 18 h. AID 588856, 2011. actives 0.76% (n = 410,000). Potency, µM (titrated, usually from 46.1 µM), inactives show at the top dose activity change, negative = cytotoxicity, usual class: cytotoxic; note: potency is the fitted concentration of half-maximal effect
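CellTiter-Glo luminescence gave cytotoxicity after 18 hours at 37 degrees C. The cells were HepG2 CAGA-GFP in 1% FBS DMEM, stimulated with 500 pg/mL TGF-beta after compound addition. %Activity was normalised to no-cell wells (complete cell-killing) and DMSO (no toxicity), and curves were fitted and classified.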
* marks the source's active call; other numbers are inactive results; i = inactive; ? = inconclusive; / = no result shown; ! = not confirmed by another sample. Unless noted, calls come from the whole dose curve; as a rule, active = well fitted curve in the direction sought with a large enough effect; inconclusive = small, poorly fitted or top-dose-only effect, or another doubt; inactive = no such curve, though single readings can be large; an effect the other way counts as inactive or inconclusive.

SMILES | TGFb SMAD3 inh | ATXN2 expr inh | S2 tox | IL1B secr inh | HepG2 tox
Cc1c(C(=O)NN2CCOCC2)oc2ccccc12 | 0% | 35% | i | -13 | -19%
COc1ccc(C(=O)/C=C/C(=O)N(CC(=O)NC2CCCCC2)Cc2ccc(F)cc2)c(O)c1 | -8% | ? | / | -98* | -13%
Cc1ccc(Cn2c(N3CCN(CCO)CC3)nc3c2c(=O)n(C)c(=O)n3C)cc1 | -1% | 4% | i | -52* | -10%
C#CCOCCOCCOCCNc1nc(N2CCN(C(=O)CCCCCCCCCCNC(=O)Cn3cc(CCCCCN)nn3)CC2)nc(N2CCN(C(=O)CCCCCCCCCCNC(=O)Cn3cc(C[C@@H](C)O)nn3)CC2)n1 | ? | -15% | i | -77* | -39%
O=C1NC(=S)N/C1=C/c1cccn1-c1ccc([N+](=O)[O-])cc1 | 7.1µM* | -9% | i | 15 | -43%
CCOc1ccc(CCN2C(=O)C(=O)N([C@@H](CC(C)C)CN3CCC[C@H]3CN3C(=O)C(=O)NC[C@@H]3CC(C)C)C[C@@H]2Cc2ccccc2)cc1 | / | ? | ? | -92* | /
CC(OC(=O)c1nc(Cl)ccc1Cl)C(=O)NCc1ccccc1 (centres undefined) | 10% | / | i | -22 | -4%
CC(=O)C1=CCC(c2ccc(Cl)cc2)N(S(=O)(=O)c2ccccc2)C1 (centres undefined) | -18% | -37% | i | -12 | -3%
CN(C)c1ccc(N=Nc2ccnc3ccccc23)cc1 | 8% | / | / | / | 16%
O=S(=O)(NCc1ccc(F)cc1)c1ccc2[nH]c3c(c2c1)CCCCC3 | ? | -17% | i | / | -62%
COc1cc(C(=O)OCC(=O)N2c3ccccc3NC(=O)C2(C)C)ccc1OCC(C)C | -31% | -16% | i | -81* | -22%
Cc1cc(NC(=O)Nc2ccc3c(ccn3C)c2)sn1 | 13% | 38% | i | -100* | -7%
Cc1cc(/C=C(\C#N)C(=O)NC2CCCCCC2)c(C)[nH]1 | 11% | 41% | i | -7 | -4%
CC(=O)c1ccc(F)c(-c2cc(C)cc3c2OC(CNC(=O)c2ccnn2C)C3)c1 (centres undefined) | / | / | i | / | /
COc1ccc(C(=O)C=Cc2ccc3c(c2)OCO3)cc1OC | 6% | / | ? | -23 | -23%
CCc1ccc(CN(Cc2cn[nH]c2-c2ccc(OC)cc2)C(=O)Nc2cc(Cl)ccc2OC)cc1 | ? | / | / | / | -1%
COc1ccc(CCNC(=O)CCc2c(C)nc3c(c(C)nn3-c3ccccc3)c2C)c(OC)c1 | -35% | 5% | i | / | -2%
Cc1cccc(C(=O)NCc2nc(-c3ccccc3NC(=O)C3CCCO3)oc2C)c1 (centres undefined) | / | / | i | / | /
Cc1ccc(OCC(=O)NCC(c2ccc(Cl)cc2)N2CCCCC2)cc1 (centres undefined) | 5% | 3% | i | / | -19%
Cc1ccc(C(=O)NC(=C(Cl)Cl)S(=O)(=O)c2ccccc2)cc1 | ? | / | ? | -95* | -15%
CC(C)(C)NC(=O)CSC(=Nc1cccc(F)c1)NC#N | -17% | 32% | i | -97* | -31%
CSc1ccc(S(=O)(=O)Nc2ccccc2C(=O)N2CCOCC2)cc1 | -14% | 5% | i | 17 | -6%
CN(C)CCN(C(=O)c1ccc2ccccc2c1)c1nc2cc3c(cc2s1)OCCO3 | -22% | 15% | i | 0 | -25%
COc1ccc(OC)c(NC(=O)c2c(NCc3cccs3)sc3c2CCCC3)c1 | 16µM* | / | / | / | -30%
COC(=O)c1cc(S(=O)(=O)N2CCOCC2)c(Cl)cc1N1CCOCC1 | ? | 4% | i | 35 | 2%
SMILES | TGFb SMAD3 inh | ATXN2 expr inh | S2 tox | IL1B secr inh | HepG2 tox
COc1ccc(NC(=O)C2CCN(c3cc(-c4ccccc4)nc4ncnn34)CC2)cc1OC | -18% | ? | i | -58* | 0%
CSCC[C@H](NC(=O)c1cc([N+](=O)[O-])ccc1Cl)c1nc2ccccc2[nH]1 | -4% | 11% | i | -3 | -3%
Cc1ccc(NC(=O)c2c(C)noc2-c2snnc2C)cc1 | 4% | -14% | ? | 13 | 6%
O=C(N/N=C\c1c(O)ccc2ccccc12)c1ccc(O)cc1 | 0% | ? | ? | 149 | -32%
O=C(Nc1ccccc1)Nc1nnc(-c2ccccc2)o1 | 3% | 28% | i | -102* | -17%
COc1cccc2c1C(=N)c1c(O)c3c(c(O)c1C2=O)CC(O)(C(C)=O)CC3OC1CC(N)C(O)C(C)O1 (centres undefined) | 7.1µM* | 1.2µM* | ? | -102* | -57%
COc1ccc(S(=O)(=O)NCCc2sc3nc(-c4ccc(C)cc4)nn3c2C)cc1C | ? | / | / | / | -27%
CC(=O)NC(Cc1ccccc1)C(=O)OCC(=O)c1ccc(Cl)cc1 (centres undefined) | 17% | 1% | i | 15 | 3%
COc1cccc(-c2csc(N3CCN(C(=O)Nc4ccc(F)cc4)CC3)n2)c1 | -18% | -22% | i | -7 | -19%
Cc1ccccc1NC(=O)CSc1cn[nH]n1 | 12% | 1% | i | -2 | 8%
COC(=O)c1ccc(Cn2cnc3c(Cl)ncnc32)cc1 | -10% | 0% | i | -94* | -3%
Cc1ccc(CN2CCC(c3cc(-c4ccc(Cl)cc4)n[nH]3)CC2)cc1 | 16µM* | 20µM* | ? | -97* | 14µM*
CC1Cc2cc(S(=O)(=O)N3CCC(C(=O)N4CCN(c5ccccc5F)CC4)CC3)ccc2N1C(=O)C1CC1 (centres undefined) | -23% | ? | i | -51* | -20%
Cc1cccc(CNC(=O)c2cnn(-c3ncc(C)c(-c4ccc(F)cc4)n3)c2C)n1 | / | / | i | / | /
CCc1ccc(C(=O)NCc2ccc(Cl)cc2)cc1 | -7% | 21% | i | -3 | 1%
N=C(N)SCc1nc2ccccn2c1Br | -5% | 0% | i | -98* | -4%
CCc1ccc2nc(/N=C(\N)NC(=O)c3ccccc3)nc(C)c2c1 | -2% | -2% | i | -15 | -40%
Cc1c(CCOC(=O)C23CC4CC(CC(C)(C4)C2)C3)sc[n+]1CC(=O)c1ccccc1 | ? | -24% | ? | ? | -58%
Cc1nnc(N/N=C/c2cccc(OCc3ccc(Cl)c(Cl)c3)c2)n1N | 22µM* | 11% | ? | -84* | -104%
O=C(c1cccc(Cl)c1)N1CCC(=O)N(C(COCc2cccc(Cl)c2)Cc2ccccc2)CC1 (centres undefined) | ? | ? | / | ? | -23%
C=C(C)COc1ccc(-c2nc(N)ncc2Oc2ccccc2OC)c(O)c1 | ? | 1% | i | -62* | -103%
O=C(Cn1nc(C(F)(F)F)c2c1CCCC2)Nc1ccc(Br)cc1 | -10% | / | / | / | -43%
